Assay results taken from PubChem BioAssay AID463173 (ICCB-Longwood Screening Facility, Harvard Medical School, 2010).
Among all 52,000 compounds or so, about 4,300 (8.3%) were called active. Cut-off read from the data, not from the text of the source: active = survival mostly below about 52% (no sharp cut-off); inactive = mostly above about 56%. The entries come from a sample that favours actives as a whole.

The compounds below were run on DeltatarO mutant (assay: growth inhibition of S. aureus wild type versus tarO mutant, primary screen, teichoic acid synthesis inhibitors, RN4220, OD600 (AID 463173)). Conditions: OD600, 18 h, active compounds read low, screened at 18.75 µg/mL (by protocol).

| Compound | survival |
| --- | --- |
| CC(=O)Nc1ccc(/C=C/c2nc(-c3ccccc3O)n(-c3ccccc3)n2)cc1 | 84% (inactive) |
| N=c1n(CCN2CCCCC2)c2ccccc2n1CC(O)c1ccc2c(c1)OCO2 (configuration not stated) | 83% (inactive) |
| CCCc1c(O)nc(SCC(=O)N2CCCCC2)[nH]c1=O | 69% (inactive) |
| CCOc1ccccc1NC(=O)CCc1c(C)nn(-c2ccc(N3CCOCC3)nn2)c1C | 80% (inactive) |
| COc1cccc(C2C(C(=O)Nc3ccc(C)cc3C)=C(C)Nc3c(C(=O)Nc4cccc(C)c4)cnn32)c1OC (configuration not stated) | 94% (inactive) |
| Cc1ccc(Cl)cc1N1CCN(C(=O)c2c(C)oc3ncnc(N4CCCCC4)c23)CC1 | -4% (active) |
| Cc1ccc(C(=O)NCc2nnnn2-c2ccc(C)c(C)c2)cc1 | 115% (inactive) |
| CCOC(=O)c1c(C)oc2ncnc(Nc3cccc(C(F)(F)F)c3)c12 | 105% (inactive) |
| Cc1ccc(-c2c(C)n3c4c(=O)n(C)c(=O)n(C)c4nc3n2CCCO)cc1 | 81% (inactive) |
| Cc1ccc2nc(NC(=O)c3cc(=O)c4cc(C)c(C)cc4o3)sc2c1 | 54% (inactive) |
| Cc1ccc(C)c(N2CCN(Cc3nnc(-c4ccccc4)o3)CC2)c1 | 91% (inactive) |
| CCOc1ccccc1C1Nc2ccccc2-c2nnc(SCc3ccccc3)nc2O1 (configuration not stated) | 44% (active) |
| O=C(Cn1c(SCc2ccccc2F)nc2ccncc21)Nc1ccccc1C(F)(F)F | 66% (inactive) |
| Cc1ccc2oc(-c3ccc(Cl)c(NC(=O)c4cc5ccccc5o4)c3)nc2c1 | 39% (active) |
| Cc1cc(N(C)Cc2ccccc2)n2nc(-c3ccc(C(C)(C)C)cc3)nc2n1 | 39% (active) |
| CC(C)CCn1c(=O)c2cccnc2n(CC(=O)Nc2ccccc2)c1=O | 72% (inactive) |
| CCCCSCCCNC(=O)C1CCN(Cc2nc(-c3cccc(Br)c3)oc2C)CC1 | 68% (inactive) |
| CC1CCCCN1C(=O)CSc1nnc(-c2ccccc2Cl)o1 (configuration not stated) | 74% (inactive) |
| Cc1ccc(OCCn2nnc3sc4c(c3c2=O)CCC(C)C4)cc1 (configuration not stated) | 54% (inactive) |
| CCc1ccccc1N(C)C(=O)c1cc2c(Cl)nc3ccc(C)cc3c2s1 | -4% (active) |
| CC1CCN(S(=O)(=O)c2ccc3c(c2)oc(=O)n3CC(=O)NCc2ccc(F)cc2)CC1 | 111% (inactive) |
| CC1CCN(C(=O)C(C)Sc2nc(-c3ccccc3)cc(C(F)(F)F)n2)CC1 (configuration not stated) | -1% (active) |
| CCOc1ccc(CNC(=O)c2ccccc2NC(=O)c2nsc3ccccc23)cc1 | -5% (active) |
| COc1cc2c(C(=O)N3CCN(c4cccc(C)c4)C(C)C3)cn(CC(C)C)c(=O)c2cc1OC (configuration not stated) | 46% (active) |
| CCOCCc1nn2c(=O)cc(COC(=O)c3cccc(C)c3)nc2s1 | -5% (active) |

| Compound | survival |
| --- | --- |
| Cc1cc(Br)cc2c1N(Cc1ccccc1OC(C)C)C(=O)C2=O | 22% (active) |
| Cc1ccc(Cl)cc1N1CCN(C(=O)c2ccc3c(Cl)c4c(nc3c2)CCCC4)CC1 | 31% (active) |
| CCCNc1ccc(-c2nc(-c3ccccn3)no2)cc1[N+](=O)[O-] | 111% (inactive) |
| Cc1ccc(NC(=O)Cn2nc3c(cc2=O)CCCC3)cc1Cl | 93% (inactive) |
| COc1cc(C2c3c(-c4ccccc4O)n[nH]c3C(=O)N2CCO)ccc1OCc1ccccc1 (configuration not stated) | 77% (inactive) |
| Cc1ccc(CSc2nnc3[nH]c(=O)cc(C)n23)cc1 | 71% (inactive) |
| CSc1nc2sc3c(c2c(=O)n1-c1ccc(C)cc1)CCCC3 | 39% (active) |
| COc1cccc(CNC(=O)Cn2c(=O)cc(C(F)(F)F)c3c(C)nn(C)c32)c1OC | 90% (inactive) |
| Cc1ccc(-c2noc(-c3nnn(CC(=O)Nc4ccc(C)cc4Cl)c3N)n2)cc1 | 83% (inactive) |
| COc1cc(NS(=O)(=O)c2ccc3c(c2)CCCN3C(C)=O)cc(OC)c1OC | 89% (inactive) |
| CCOC(=O)c1cnc2c(ccc3ccccc32)c1Nc1ccccc1O | 69% (inactive) |
| CC(C)Oc1ccc(CNS(=O)(=O)c2ccc3c(c2)C(C)(C)C(=O)N3C)cc1 | 84% (inactive) |
| CCC(=O)Nc1ccccc1-c1nc2ccccc2n(CC(=O)c2ccc(C)c(C)c2)c1=O | 33% (active) |
| COc1cccc2cc(-c3nc4ccc(C)cc4[nH]3)c(=O)oc12 | 98% (inactive) |
| CCC(C)NC(=O)c1sc2nc3n(c(=O)c2c1C)CCC3 (configuration not stated) | 93% (inactive) |
| COc1ccc(CCNC(=O)Cc2c(C)c3c(cc(C)c4c(C)c(C)oc43)oc2=O)cc1OC | 83% (inactive) |
| CCSc1oc(-c2ccc(F)cc2)nc1S(=O)(=O)c1ccc(C)cc1 | 45% (inactive) |
| Cc1ccc(NCc2nc3ccccc3n2CCOc2ccccc2C)cc1 | 3% (active) |
| COc1cccc(-n2c(SCC(=O)Nc3nnc(C)s3)nc3c([nH]c4ccccc43)c2=O)c1 | 60% (inactive) |
| COc1ccc(-c2cc(NCc3ccc(F)cc3)n3cnnc3n2)cc1 | 61% (inactive) |
| Cc1ccc(N2CCN(C(=O)c3cn(C)c4ccc(S(=O)(=O)N(C)C5CCCCC5)cc4c3=O)CC2C)cc1 (configuration not stated) | 91% (inactive) |
| CCCSc1oc(-c2ccco2)nc1S(=O)(=O)c1ccc(Br)cc1 | 55% (inactive) |
| O=C(Cn1ncc2c3ccccc3n(Cc3ccccc3F)c2c1=O)NCCCc1ccccc1 | 81% (inactive) |
| CCOc1ccc(NC(=O)Cn2c(=O)oc3cc(S(=O)(=O)N4CCCCCC4)ccc32)cc1 | 75% (inactive) |
| O=C1c2[nH]nc(-c3ccccc3O)c2C(c2cccc(O)c2)N1Cc1ccncc1 (configuration not stated) | 103% (inactive) |

| Compound | survival |
| --- | --- |
| CC(=O)Nc1ccc(S(=O)(=O)Nc2cc(-c3cn4ccccc4n3)ccc2C)cc1 | 67% (inactive) |
| COc1ccc2c(c1)cc1c(=O)n(CC(=O)NC(C)C)nc(C)n12 | 78% (inactive) |
| Cc1oc2ncnc(N3CCCCC3)c2c1C(=O)N1CCN(c2ccc(Cl)cc2)CC1 | 60% (inactive) |
| Cc1cccc(CCn2c(=O)c3ccccc3n(CC(=O)Nc3ccccc3F)c2=O)c1 | 76% (inactive) |
| COc1ccc(/C=C/C(=O)Nc2ccc3nc(N4CCC(C)CC4)cc(C)c3c2)cc1OC | 51% (inactive) |
| CCc1ccc(-c2nc(CS(=O)CC(=O)NCCc3ccc(Cl)cc3)c(C)o2)cc1 (configuration not stated) | 91% (inactive) |
| COc1ccc(NS(=O)(=O)c2ccc3c(c2)CCN3C(=O)CCC(=O)O)cc1Cl | 93% (inactive) |
| COc1ccc(NC(=O)Cn2c(SCc3ccc(F)cc3)nc3cccnc32)cc1OC | 74% (inactive) |
| COc1cccc(CNC(=O)CCc2c(C)nc3c4c(C)cc(C)nc4nn3c2C)c1 | 80% (inactive) |
| CC(=O)c1ccc(NS(=O)(=O)c2ccc(-c3cc(C)no3)s2)cc1 | 122% (inactive) |
| Cc1ccc(Nc2c(-c3ccc(N4CCOCC4)cc3)nc3ncccn23)cc1C | 88% (inactive) |
| COc1ccc(-c2[nH]c3c(c2-c2c(-n4cccc4)n(C)c(=O)[nH]c2=O)c(=O)[nH]c(=O)n3C)cc1F | 63% (inactive) |
| Cc1ccc(C)c(NC(=O)C(CC(C)C)N2Cc3ccccc3C2=O)c1 (configuration not stated) | 134% (inactive) |
| Cc1ccc(Sc2ccc(N3CCC(C(=O)Nc4ccc(Cl)cc4)CC3)nn2)cc1 | 72% (inactive) |
| Oc1ccc(NCc2ccccc2OCc2ccccc2F)cc1 | 60% (inactive) |
| COc1cccc(C(=O)Nc2ccccc2-c2nc(-c3ccc(C)cc3)no2)c1 | 48% (active) |
| CCCC(=O)Oc1c(Sc2ccc(Cl)cc2)c(C)nn1-c1ccccc1 | 23% (active) |
| CCOC(=O)c1c(C)[nH]c(C)c1S(=O)(=O)NCC(=O)N1CCN(c2ccccc2OC)CC1 | 102% (inactive) |
| Oc1ccc(N=Cc2ccccc2O)cc1 | 109% (inactive) |
| COc1ccc(NC(=O)CCn2nc(-c3ccccc3OC)c3c(C)cc(C)nc32)cc1 | 70% (inactive) |
| COc1ccc(S(=O)(=O)c2cnc3cc(OC)c(OC)cc3c2N2CCCC(C)C2)cc1 (configuration not stated) | 116% (inactive) |
| O=c1c(NCc2ccccc2Cl)nccn1-c1ccccc1 | 17% (active) |
| CCc1ccc(CN(Cc2ccco2)C(=O)c2ccc(OC)cc2)cc1 | 52% (active) |
| COc1cc(NC(=O)c2c(C)nn(-c3ccc(F)cc3)c2-n2cccc2)cc(OC)c1 | 78% (inactive) |
| O=C(NC1CCCC1)c1ccc2c(c1)N(Cc1ccccc1F)C(=O)c1ccccc1S2 | 81% (inactive) |

| Compound | survival |
| --- | --- |
| CCOC(=O)c1[nH]c(C)c(CCC(=O)NC(C)c2ccccc2)c1C (configuration not stated) | 83% (inactive) |
| O=c1ccnc(NCCc2ccccc2)[nH]1 | 104% (inactive) |
| CCC(=O)N1c2ccc(S(=O)(=O)CCC(=O)NCc3cccc(OC)c3)cc2CC1C (configuration not stated) | 102% (inactive) |
| CC(C)OCCCNc1ncnc2sc3c(c12)CCCC3 | 42% (active) |
| Cc1ccc(-n2nc(CO)c(C(=O)NCc3cccs3)n2)cc1C | 39% (active) |
| CCOc1nc(NC(=O)NS(=O)(=O)Oc2cccc(F)c2)nc(-c2ccccc2)n1 | 74% (inactive) |
| CCOc1ccc(N2CC(c3nc4ccccc4n3CCCCOc3ccc(OC)cc3)CC2=O)cc1 (configuration not stated) | 55% (inactive) |
| Cc1sc(-n2cccc2)c(C(C)NC(=O)Nc2ccccc2Cl)c1C (configuration not stated) | 61% (inactive) |
| CCOC(=O)c1ccc(NC(=O)CSc2nc3cc4ccccc4cc3[nH]2)cc1 | 65% (inactive) |
| COc1ccc(C(CN)c2c[nH]c3ccccc23)cc1 (configuration not stated) | 107% (inactive) |
| O=C(NC1CCCC1)c1ccc(CSc2nc3cccnc3n2Cc2ccccc2)cc1 | 95% (inactive) |
| CCN(CC)CCNc1nc2c(c(=O)n(C)c(=O)n2C)n1CCc1ccccc1 | 103% (inactive) |
| COc1ccc2sc(N(Cc3cccnc3)C(=O)c3cccs3)nc2c1 | 76% (inactive) |
| O=S(=O)(c1ccc(Cl)cc1)c1nnn2c1nc(NC1CCCCC1)c1sccc12 | 41% (inactive) |
| Cc1ccc(OCC(=O)Nc2ccc3nc(SCC(=O)N4CCOCC4)sc3c2)cc1 | 86% (inactive) |
| COc1ccc(-n2nc3c(N4CCCC(C(=O)NCCc5ccccc5C)C4)nnc(C)c3c2C)cc1 (configuration not stated) | 70% (inactive) |
| CCc1cccc2c(-c3ccccc3)nc(SCC(=O)Nc3ccccc3OC)nc12 | 109% (inactive) |
| Cc1nc2nc(SCC(=O)NCCc3ccccc3)nn2c(C)c1Cc1c(F)cccc1Cl | 37% (active) |
| O=C(Nc1nc2c(F)cccc2s1)c1ccc(S(=O)(=O)N2CCOCC2)cc1 | 103% (inactive) |
| Cc1ccc(C(=O)Oc2c(S(=O)(=O)c3ccccc3)c(C)nn2-c2ccccc2)cc1 | 90% (inactive) |
| CC1Cc2cc(C(=O)NC3CCCCC3)ccc2O1 (configuration not stated) | 71% (inactive) |
| N#Cc1c[nH]n2c(=O)cc(Cc3ccccc3)nc12 | 68% (inactive) |
